In all, about 350,000 compounds went through this assay and about 990 (0.28%) were called active. Where a call stands in place of a potency, no number is given. Inconclusive results (about 2%) are left out. The sample holds actives, similar compounds and a random draw of the others, so the mix is not that of the screen. Calls follow the shape of the dose curve; as a rule, active = well fitted inhibition curve with a large enough effect; inconclusive = small, poorly fitted or top-dose-only effect; inactive = no such curve, though single readings can be large or run the other way.
Potency is read from the fitted curve at half-maximal effect.

Tyrosyl-DNA phosphodiesterase 1 (Homo sapiens), sequence (Q9NUW8 whole entry, looked up): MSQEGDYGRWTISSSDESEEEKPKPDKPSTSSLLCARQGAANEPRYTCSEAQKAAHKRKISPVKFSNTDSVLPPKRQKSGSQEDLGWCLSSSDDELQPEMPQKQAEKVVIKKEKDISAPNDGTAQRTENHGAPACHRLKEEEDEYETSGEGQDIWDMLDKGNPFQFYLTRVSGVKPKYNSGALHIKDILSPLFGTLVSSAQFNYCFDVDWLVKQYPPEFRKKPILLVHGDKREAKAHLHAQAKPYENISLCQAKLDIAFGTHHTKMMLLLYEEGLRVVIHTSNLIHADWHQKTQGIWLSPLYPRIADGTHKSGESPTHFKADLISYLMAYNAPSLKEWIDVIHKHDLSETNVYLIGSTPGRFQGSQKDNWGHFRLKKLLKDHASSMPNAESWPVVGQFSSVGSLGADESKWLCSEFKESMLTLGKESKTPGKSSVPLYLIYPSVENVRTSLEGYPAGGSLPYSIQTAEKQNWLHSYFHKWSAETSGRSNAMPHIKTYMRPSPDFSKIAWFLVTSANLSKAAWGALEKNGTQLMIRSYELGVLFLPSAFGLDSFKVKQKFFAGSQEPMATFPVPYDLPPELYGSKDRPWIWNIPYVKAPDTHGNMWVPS

This test addresses Tyrosyl-DNA phosphodiesterase 1 (Homo sapiens) (UniProt Q9NUW8). Put plainly: qHTS Assay for Inhibitors of Tyrosyl-DNA Phosphodiesterase (TDP1). Also: nearly all actives have a fitted effect of over 40% in size. To be noted: recombinant TDP1, AlphaScreen DNA substrate cleavage; series mostly up to 130 µM. In outline:
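Here, a 5' biotin and 3' phosphotyrosine-FITC DNA oligonucleotide reports Tdp1 activity: intact substrate bridges AlphaScreen beads, while cleavage leaves a 3' phosphate and drops signal. All incubations at room temperature.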
Background: In qHTS, concentration-response curves come from the screen itself.
`Fc1ccccc1Oc1ncnc2c1oc1ccccc12`: the Potency result is “inactive”.
The same measure for `CN(CCOc1ccccc1)C(=O)c1cc(COc2c(F)cccc2F)on1`: “inactive”.
The same measure for `Cc1ccc(S(=O)(=O)NC(N)=NCCC[C@@H](NC(=O)CNC(=O)c2ccccc2)C(=O)Nc2cc(C(F)(F)F)ccc2Cl)cc1`: “inactive”; for `Cc1ccccc1NC(=O)CN1C(=O)N/C(=C\c2cccn2-c2cccc(C(=O)O)c2)C1=O`: 1.41 µM (active); for `COc1ccc(OC)c(CNC(=O)CCc2nc(-c3cccs3)no2)c1`: “inactive”.
Then `CCN(CC)c1nc(C#N)nc(OC)n1`, with “inactive”.
Take `CCOC(=O)c1sc2nc(CSc3ccccc3)[nH]c(=O)c2c1C`: the Potency result was “inactive”.
As for `NC(=O)C1CCN(C(=O)c2cccc(NC(=O)c3nsc4ccccc34)c2)CC1`, the Potency result is “inactive”.
With `COc1ccc(NC(=O)CSc2nc3ccccc3[nH]2)cc1`, the Potency result was “inactive”.
Then `Cc1nnc(SCC(=O)Nc2ccc(S(=O)(=O)Nc3ccc(Cl)nn3)cc2)s1`, with 39.8 µM (active); and `CCCCNc1ccc(-c2nc(-c3ccncc3)no2)cc1[N+](=O)[O-]`, with “inactive”.
The same measure for `Cc1ccc(NC(=O)CCCn2c(=O)c3cccn3c3ccccc32)cc1Cl`: “inactive”; for `Cc1cnc(NC(=O)CSc2nnc(C)s2)s1`: “inactive”; for `CCCC(=O)N1CCN(c2nc3c(OC)ccc(C)c3s2)CC1`: “inactive”.
Then `N#Cc1ccc(OC2=NS(=O)(=O)c3ccccc32)cc1`, with “inactive”; and `O=C(NCCCO)C(=O)Nc1c2c(nn1-c1ccccc1)CSC2`, with “inactive”; and `Brc1nc2ncnc(NCc3ccco3)c2[nH]1`, with “inactive”.
Take `O=Cc1ccc(OCc2cn3ccccc3n2)cc1`: the Potency result is “inactive”.
Then `COc1ccc(C2Nc3ccc(NC(=O)COC(C)=O)cc3C(=O)N2Cc2ccccc2)cc1COc1ccc(NC(C)=O)cc1` (stereo not drawn), with “inactive”; and `CC(=O)c1sc2nc(SCC(=O)N3CCCCC3)[nH]c(=O)c2c1C`, with “inactive”.
Then `Cc1ccnc2nc(C(=O)Nc3nnc(-c4ccccc4)o3)nn12`, with 50.1 µM (active).
Then `Oc1c(C(c2ccc(F)cc2)N2CCN(Cc3ccccc3)CC2)sc2nc(-c3ccco3)nn12` (stereo not drawn), with “inactive”; and `CCC(=O)Nc1cccc(-c2nc3cc(C)ccc3o2)c1`, with “inactive”; and `COc1cc(F)c(S(=O)(=O)N2CCCN(S(=O)(=O)c3ccc(N)cc3)CC2)c(F)c1`, with “inactive”.
`COc1ccc(C(=O)NCc2cn3ccccc3n2)cc1`: the Potency entry was “inactive”.
Then `Cc1ccc(CCC(=O)Nc2ncc(Cc3cc(Cl)ccc3Cl)s2)o1`, with “inactive”; and `CCN1CCN(c2cc(C)c3cc(NC(=O)c4cc(Cl)ccc4OC)ccc3n2)CC1`, with “inactive”.
The same measure for `CO[C@@]12[C@@H](COC(N)=O)C3=C(C(=O)C(C)=C(N)C3=O)N1C[C@@H]1N[C@@H]12`: 35.5 µM (active); for `O=C(O)CSc1ccc(S(=O)(=O)N2CCCC2)cn1`: “inactive”.
On to `C=CCCN(C(Cc1ccccc1)C(=O)OC)S(=O)(=O)c1cc(Br)ccc1Br` (stereo not drawn), for which the Potency entry was “inactive”.
Then `COC(=O)c1ccc(NC(=O)CSc2n[nH]c(-c3ccccc3)n2)cc1`, with “inactive”.
As to `CC1(C)CCc2cc(S(=O)(=O)N3CCN(c4nc(-c5cccs5)nc5ccccc45)CC3)ccc2O1`, the Potency result is “inactive”.
Then `CN(C)C(CNC(=O)c1ccc(OCc2cn3ccccc3n2)cc1)c1ccco1` (stereo not drawn), with 14.1 µM (active); and `COC(=O)c1ccc(NC(=O)CCc2c(C)nn(-c3ccc(N4CCCC4)nn3)c2C)cc1`, with “inactive”; and `O=S(=O)(c1ccc2c(c1)OCCCO2)N1CCN(S(=O)(=O)c2c(F)cccc2F)CC1`, with “inactive”.
As for `CC1(C)C(=O)Nc2ccccc2N1C(=O)COC(=O)Cn1cnc2ccccc2c1=O`, the Potency entry was “inactive”.
In the case of `OCCNc1ncnc2oc(-c3ccco3)c(-c3ccco3)c12`, the Potency entry is “inactive”.
Take `CN(C)c1ccc(C(=O)NCC(=O)OC(C(=O)Nc2cc(C(F)(F)F)ccc2Cl)c2ccccc2)cc1` (stereo not drawn): the Potency entry was “inactive”.
Then `Cc1ccc(-c2nc3ccccn3c2Nc2ccc(F)cc2)o1`, with “inactive”.
The same measure for `O=C1CSc2ccc(C(=O)NCc3ccccn3)cc2N1`: “inactive”; for `COc1ccc(Nc2cc(C(=O)NCCCN(C)c3ccccc3)c3ccccc3n2)c(OC)c1`: “inactive”.
The same measure for `NC(=O)CSc1nnc(NC(=O)c2ccc(Br)o2)s1`: 56.2 µM (active); for `Cc1cc(C)c(C#N)c(N2CCC(C(N)=O)CC2)n1`: “inactive”; for `O=S1(=O)N=C(Oc2cccc(Br)c2)c2ccccc21`: “inactive”.
For `COc1ccc(-c2nn(-c3ccccc3)cc2/C=C2/SC(=S)N(CCCC(=O)O)C2=O)c(C)c1`, the Potency is 39.8 µM (active).
The same measure for `COc1cccc(C(=O)NC2CCN(C#N)CC2)c1`: “inactive”.
Then `N#Cc1nc(Nc2cccc(Cl)c2)nc(NC2CCCC2)n1`, with “inactive”.
For the molecule `CC(=O)Nc1cccc(NC(=O)CSc2nccn2Cc2ccc3c(c2)OCO3)c1`, the Potency result was “inactive”.
The same measure for `CSc1nnc(SCc2nc3sc(C(=O)O)c(C)c3c(=O)[nH]2)s1`: 22.4 µM (active).
The same measure for `Oc1ccc(Br)cc1C1C=C(c2ccc3c(c2)OCO3)NC(c2ccc(Cl)cc2)N1` (stereo not drawn): “inactive”; for `CCOc1cccc(C(=O)Nc2nnc(S(=O)(=O)N(C)c3ccc(C)cc3)s2)c1`: “inactive”; for `COC(=O)c1ccc(NC(=O)c2cnn(-c3ccc(Cl)cc3)c2C2CCN(C(=O)OC(C)(C)C)CC2)cc1`: “inactive”.
Regarding `CN(C)c1ccc(C(CNS(=O)(=O)c2cc(F)ccc2F)N2CCOCC2)cc1` (stereo not drawn), the Potency result is “inactive”.
The same measure for `CC(=O)NS(=O)(=O)c1ccc(NC(=O)C2C3C=CC(C3)C2C(=O)O)cc1` (stereo not drawn): 79.4 µM (active); for `CCCCCCC1(C)NC(c2ccc3c(c2)OCO3)=CC(c2ccccc2O)N1` (stereo not drawn): “inactive”.
Consider `Cc1ccc2nc(-c3ccncc3)cc(C(=O)Nc3ccncc3)c2c1`, for which the Potency entry is “inactive”.
The same measure for `Cc1cc(C)cc(C(=O)NC2C(=O)N3C(C(=O)O)=C(CSc4nnc(C)s4)CSC23)c1` (stereo not drawn): “inactive”; for `Cc1cccc(N2CCN(C(=O)c3ccc4c(c3)CCN4S(=O)(=O)c3ccccc3)CC2)c1C`: “inactive”; for `Oc1ccc(Cl)cc1C1C=C(c2ccc3c(c2)OCO3)NC(c2ccc(F)c(Br)c2)N1` (stereo not drawn): “inactive”.
Regarding `O=[N+]([O-])c1ccc(S(=O)(=O)N2CCN(c3nc(-c4ccccc4)nc4ccccc34)CC2)cc1`, the Potency entry was “inactive”.
The same measure for `C=CC1=C(C(=O)O)N2C(=O)[C@@H](NC(=O)/C(=N\OCC(=O)O)c3csc(N)n3)[C@H]2SC1`: 14.1 µM (active); for `CCC1(C)CC(=O)c2c(ccc3oc(C(=O)Nc4ccc(C(C)=O)cc4)c(C)c23)O1` (stereo not drawn): “inactive”.
Then `CN(C)Cc1cn(-c2ccccc2)nc1-c1ccccc1`, with “inactive”; and `CCOC(=O)C1=C(C)N=C2c3ccccc3C(=O)C2C1c1ccc(Br)cc1` (stereo not drawn), with “inactive”.
Turning to `CC(O)c1nc2ccccc2n1Cc1ccc([N+](=O)[O-])cc1` (stereo not drawn), the Potency entry was “inactive”.
The same measure for `CC(=O)NC(c1cccs1)c1cc(Cl)c2cccnc2c1O` (stereo not drawn): “inactive”; for `COc1ccc(NC(=O)CSc2nc(NS(=O)(=O)c3ccc(C)cc3)cc(=O)[nH]2)cc1`: 20 µM (active); for `CCOC(=O)C1=NOC(Cn2cc(C(C)=O)c(=O)[nH]c2=O)C1` (stereo not drawn): “inactive”.
Turning to `Cc1ccc(C(=O)O)cc1-c1ccc(/C=C2\SC(=O)N(CC(=O)Nc3ccc4c(c3)OCO4)C2=O)o1`, the Potency was 10 µM (active).
Take `Cc1ccc(C)c(N2C(=O)N(Cc3c(F)cccc3Cl)c3ccccc3S2(=O)=O)c1`: the Potency result was “inactive”.
The same measure for `COC(=O)c1ccccc1NC(=O)c1ccc(C#N)cc1`: “inactive”; for `Cc1ccc(-c2nn3c(=O)cc(CN4CCN(C(=O)Nc5cccc(C(F)(F)F)c5)CC4)nc3s2)cc1`: “inactive”; for `COc1ccc(C(=O)Nc2ccc(-n3nncc3-c3ccccc3)cc2)cc1OC`: “inactive”.
Take `Cc1ccc(Nc2nc(N3CCOCC3)nc(N3CCOCC3)n2)cc1Cl`: the Potency was 22.4 µM (active).
With `COc1ccc(S(=O)(=O)Nc2cccc3cccnc23)c(N)c1`, the Potency result was “inactive”.
The same measure for `Cc1cccc(NC(=O)CN2C(=O)c3ccccc3C2=O)c1C`: “inactive”; for `Cc1ccc(Cc2cnc(N)s2)o1`: 20 µM (active).
The same measure for `OC[C@@H]1O[C@H](n2cnc3c(SCc4ccccc4)ncnc32)[C@H](O)[C@H]1O`: “inactive”.
`Cn1c(COc2ccccc2C(C)(C)C)nc2ccccc21`: the Potency result was “inactive”.
Then `O=C(COC(=O)c1cccs1)NCc1cccs1`, with “inactive”; and `CCOC(=O)N1CCc2c(sc(NCc3cccc(F)c3)c2C(=O)Nc2ccccc2OCC)C1`, with “inactive”.
The same measure for `COc1cccc(Cn2c(SCc3ccc(C(=O)N4CCC(C)CC4)cc3)nc3ccncc32)c1`: “inactive”; for `Cc1cc(CN(C)C(=O)c2cc(COc3ccc(C)c(C)c3)on2)n[nH]1`: “inactive”.
Take `COc1ccc(C2Nc3ccccc3C(=O)N2Cc2ccco2)cc1COc1cccc(NC(C)=O)c1` (stereo not drawn): the Potency entry was “inactive”.
Then `Cc1ccc2nc(-c3ccc(O)cc3)c(Nc3ccc4c(c3)OCO4)n2c1`, with “inactive”; and `Cc1ccccc1NC(=O)CSc1nc2ccc(Nc3nc(N4CCOCC4)nc(N4CCOCC4)n3)cc2s1`, with “inactive”; and `O=C(O)c1ccc2c(c1)N(Cc1ccc(F)cc1)C(=O)c1ccccc1S2=O` (stereo not drawn), with “inactive”.
Turning to `CCOC(=O)C1=C(C)c2ccccc2OC1C(=O)OCC` (stereo not drawn), the Potency result is “inactive”.
Then `Cc1ccc2nc(-c3ccncc3)cc(C(=O)Nc3ccc4c(c3)OCCO4)c2c1`, with “inactive”; and `CNS(=O)(=O)c1cccc(C(=O)OCC(=O)N2c3ccccc3NC(=O)C2(C)C)c1`, with 31.6 µM (active).
As to `CCOC(=O)c1ccccc1NC(=O)CSc1nc2ccccc2c(=O)[nH]1`, the Potency entry was “inactive”.
The same measure for `Oc1ccc(/C=C/c2c(F)cccc2F)c2cccnc12`: “inactive”.
Then `N#CN1CCC(NC(=O)c2ccc(F)cc2)CC1`, with “inactive”.
With `Cc1nn(-c2ccc(N3CCCCC3)nn2)c(C)c1CCC(=O)NCc1ccc(F)cc1`, the Potency result is “inactive”.
Then `O=C(CSc1nc2ccccc2c(=O)[nH]1)Nc1nc(-c2ccc(Br)cc2)cs1`, with 12.6 µM (active).
Then `C=CC(COCc1ccccc1)N(Cc1ccccc1)S(=O)(=O)c1ccccc1Br` (stereo not drawn), with “inactive”; and `COc1ccc(C(=O)Nc2cccc(C(=O)OCc3cc(=O)n4c5c(sc4n3)CCCC5)c2)cc1`, with “inactive”; and `CCOC(=O)Cn1c(=O)n(-c2ccccc2OC)c2nc(-c3cccc(F)c3)nc(C(N)=O)c21`, with “inactive”.
The same measure for `CC(C)NC(=O)C(=O)N/N=C/c1ccco1`: “inactive”; for `C=Cc1ccc(C(=O)N2CCCC(CCC(=O)N3CCN(c4ccccn4)CC3)C2)cc1` (stereo not drawn): 1.26 µM (active).
With `COc1ccc(Cc2nc3ccc(C(=O)NCc4ccccc4Cl)cc3o2)cc1`, the Potency result was “inactive”.
In the case of `CC(C)c1ccc(NC(=O)c2ccc(Cn3nc(N4CCN(c5ccccc5)CC4)ccc3=O)o2)cc1`, the Potency result is “inactive”.
Consider `C=CCNC(=O)c1ccc2nc(-c3ccco3)c(-c3ccco3)nc2c1`, for which the Potency entry is “inactive”.
On to `O=S(=O)(c1cccc(C(F)(F)F)c1)N1CCN(c2nc(-c3cccs3)nc3ccccc23)CC1`, for which the Potency result was “inactive”.
Then `O=C(Cc1ccc([N+](=O)[O-])cc1)N/N=C/c1ccco1`, with “inactive”.
Then `Cc1nnc(SCC2=C(C(=O)O)N3C(=O)C(NC(=O)Cn4nc(C)c(Cl)c4C)C3SC2)s1` (stereo not drawn), with “inactive”; and `COC(=O)c1ccccc1S(=O)(=O)Nc1ccc(OC)cc1`, with “inactive”; and `Cc1cccc(N2CCN(c3ccc(C(=O)O)cc3NC(=O)c3ccccc3F)CC2C)c1` (stereo not drawn), with “inactive”.
Then `Cc1ccc2nc(-c3ccncc3)cc(C(=O)Nc3ccc(OC(F)F)cc3)c2c1`, with 50.1 µM (active).
`Cc1ccc(CCNC(=O)c2ccc(CS(=O)(=O)Cc3cccc(C)c3)o2)cc1`: the Potency result was “inactive”.
The same measure for `Cc1cc(C)c2nc(-c3ccco3)cc(C(=O)O)c2c1`: 3.55 µM (active).
The same measure for `CCCCCC(=O)Nc1ccc(S(=O)(=O)Nc2ccc(Cl)nn2)cc1`: “inactive”; for `Cc1noc(C)c1-c1ccc2ncnc(NCc3ccc(F)c(F)c3)c2c1`: “inactive”.
The same measure for `COc1ccc(NC(=O)c2sc3nc[nH]c(=O)c3c2C)cc1`: “inactive”; for `Cc1cc(C)c2oc(-c3cccc(NC(=O)c4cccc(F)c4)c3C)nc2c1`: “inactive”.
With `CCCOc1ccc(NC(=O)CC2C(=O)N(c3ccccc3)C(=O)N2Cc2ccco2)cc1` (stereo not drawn), the Potency entry was “inactive”.
The same measure for `COc1ccccc1NC(=O)C(=O)c1cc(C)n(-c2ccccc2F)c1C`: “inactive”; for `COc1ccc(C2Nc3ccccc3C(=O)N2Cc2ccc(CNC(=O)CO)cc2)cc1COc1ccc(NC(C)=O)cc1` (stereo not drawn): “inactive”.

Values taken from PubChem BioAssay AID485290 (National Center for Advancing Translational Sciences (NCATS), 2010).
